# Data reported in PubChem BioAssay AID1645838 (ICCB-Longwood Screening Facility, Harvard Medical School, 2021).
# Values joined by “and” are separate entries in the source; they are usually repeats but may differ in a detail not shown here. Identical values can stand only once. About 100 (5%) of roughly 2,000 compounds were called active. No stated cut-off is given here; in the data, active means z-score above about 2; inactive means the rest. The entries come from a sample that favours actives as a whole.
# Experiment: modulators of mitochondrial supercomplex assembly, cell-based, luminescence, Hoechst nuclei count (AID 1645838);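 further: control cybrid cells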;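 on z-score: higher means more mitochondrial supercomplex formation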
# Details: Cells, luminescence/Hoechst cell count ratio, supercomplex reporter; for z-score: stronger effect = higher value; for cell count: measured here: cell number, Hoechst nuclei count; for outcome: library stock 10 mM
# [1] = library stock concentration (final well concentration not given) 80 uM
# [2] = library stock concentration (final well concentration not given) 400 uM
# [3] = library stock concentration (final well concentration not given) 2 mM
# [4] = library stock concentration (final well concentration not given) 10 mM
# [5] = library stock concentration (final well concentration not given) 46 uM
# [6] = library stock concentration (final well concentration not given) 278 uM
# [7] = library stock concentration (final well concentration not given) 1.67 mM
compound,measurement,setting,value
CCCCCCCCCCCCCCCC(=O)NC[C@@H](C)O,z-score,,-0.297 (inactive)
same,cell count,,5690
CCCCC/C=C\C=C1\C(=O)CC[C@@H]1C/C=C\CCCC(=O)O,z-score,,-0.163 (inactive)
same,cell count,,5580
COc1ccc(C(=O)O)cc1,z-score,[1],-0.451 (inactive)
same,z-score,[2],-0.128 (inactive)
same,z-score,[3],-0.287 (inactive)
same,z-score,[4],-0.368 (inactive)
same,cell count,[1],6090
same,cell count,[2],5780
same,cell count,[3],5670
same,cell count,[4],5840
COc1ccc(C(=O)C(=O)c2ccc(OC)cc2)cc1,z-score,[1],-0.606 (inactive)
same,z-score,[2],-0.661 (inactive)
same,z-score,[3],-0.561 (inactive)
same,z-score,[4],-0.758 (inactive)
same,cell count,[1],5520
same,cell count,[2],5760
same,cell count,[3],5480
same,cell count,[4],5880
COc1ccc(C(=O)CC2(O)C(=O)Nc3c(Cl)ccc(Cl)c32)cc1 (configuration not stated),outcome,,inactive; censored for cell count
same,z-score,[5],-0.53 (inactive)
same,z-score,[6],0.329 (inactive)
same,z-score,[7],3.41 (active)
same,cell count,[5],7260
same,cell count,[6],5870
same,cell count,[7],2920
CCCCCCCCCCCCC(O)C(=O)O (configuration not stated),z-score,,-0.554 (inactive)
same,cell count,,5820
CCCCC[C@@H](O)/C=C/[C@@H]1[C@@H](C/C=C\CCCC(=O)O)[C@@H](O)C[C@H]1O,z-score,,-0.443 (inactive)
same,cell count,,5100
CCCCC[C@H](O)CC[C@H]1[C@H](O)CC(=O)[C@@H]1CCCCCCC(=O)O,z-score,,0.391 (inactive)
same,cell count,,5410
CCCCC[C@H](O)/C=C/[C@H]1C(=O)C=C[C@@H]1C/C=C\CCCC(=O)O,z-score,,-0.0566 (inactive)
same,cell count,,4900
NCCCCN(Cc1nc2ccccc2[nH]1)C1CCCc2cccnc21 (configuration not stated),z-score,[1],-0.0283 (inactive)
same,z-score,[2],0.157 (inactive)
same,z-score,[3],0.36 (inactive)
same,z-score,[4],2.01 (active)
same,cell count,[1],5890
same,cell count,[2],5860
same,cell count,[3],5630
same,cell count,[4],3290
CCCCC[C@@](C)(O)/C=C/[C@@H]1[C@@H](C/C=C\CCCC(=O)OC)[C@@H](O)C[C@H]1O,z-score,,-0.104 (inactive)
same,cell count,,5030
CCCCC[C@H](O)/C=C/[C@@H]1c2cc(CCCCC(=O)O)n(-c3ccccc3)c2C[C@H]1O,z-score,,-1.31 (inactive)
same,cell count,,6120
COc1cc2nccc(Oc3ccc(NC(=O)Nc4cc(C)on4)c(Cl)c3)c2cc1OC,outcome,,inactive; censored for cell count
same,z-score,[1],-0.536 (inactive) and -0.288 (inactive)
same,z-score,[2],-0.724 (inactive) and -0.129 (inactive)
same,z-score,[3],-1.01 (inactive) and -0.967 (inactive)
same,z-score,[4],5.93 (active)
same,cell count,[1],4520 and 5260
same,cell count,[2],4890 and 4760
same,cell count,[3],4710 and 4870
same,cell count,[4],1710
COc1cc(OC)c(NC(=O)Nc2cc(C)on2)cc1Cl,z-score,[1],-0.669 (inactive)
same,z-score,[2],-0.368 (inactive)
same,z-score,[3],-0.584 (inactive)
same,z-score,[4],-0.574 (inactive)
same,cell count,[1],6520
same,cell count,[2],5740
same,cell count,[3],6660
same,cell count,[4],5990
COC(=O)C(CCSC)NC(=O)c1ccc(NCC(N)CS)cc1-c1ccccc1 (configuration not stated),z-score,[1],-0.72 (inactive)
same,z-score,[2],-0.795 (inactive)
same,z-score,[3],-0.715 (inactive)
same,z-score,[4],-1.02 (inactive)
same,cell count,[1],6120
same,cell count,[2],6350
same,cell count,[3],6090
same,cell count,[4],5780
COc1ccc2c(c1)CN(C)CCS2,z-score,[1],-0.906 (inactive)
same,z-score,[2],-0.795 (inactive)
same,z-score,[3],-1.04 (inactive)
same,z-score,[4],-1.49 (inactive)
same,cell count,[1],6210
same,cell count,[2],6190
same,cell count,[3],6290
same,cell count,[4],6260
CCCCC[C@H](O)/C=C/[C@H]1C(=O)C[C@H](O)[C@@H]1C/C=C\CCCC(=O)NC(CO)CO,z-score,,1.15 (inactive)
same,cell count,,4420
CCCCC/C=C\C/C=C\C/C=C\C/C=C\CCCC(=O)NC[C@]1(C)CCC[C@]2(C)c3ccc(C(C)C)cc3CC[C@@H]12,z-score,,-0.12 (inactive)
same,cell count,,4820
CCC(C)(C)C(=O)OC1CC(C)C=C2C=CC(C)C(CCC3CC(O)CC(=O)O3)[C@H]21 (some centres not stated),z-score,[1],-0.332 (inactive)
same,z-score,[2],-0.176 (inactive)
same,z-score,[3],-0.124 (inactive)
same,z-score,[4],3.34 (active)
same,cell count,[1],6550
same,cell count,[2],6140
same,cell count,[3],6050
same,cell count,[4],2650
